Results taken from PubChem BioAssay (NCATS).
Records with an inconclusive call do not appear. Active and inactive are the calls of the source. The call rests on the fitted dose curve; in most records, active means well fitted cell-killing curve with a large enough effect; inconclusive means small, poorly fitted or top-dose-only effect, or effect the other way; inactive means flat fitted curve, though single readings scatter.

test system: CASKI; test: Primary qHTS to identify gynecologic anti-cancer compounds using libraries of approved drugs and bioactive compounds (AID 1345084); details: Gynecologic cancer cell panel viability, ATPlite luminescence, 48 h; series mostly up to 57.5 µM; activity change, negative = cytotoxicity: at the top concentration; further: nearly all actives have a fitted effect of over 55% in size
Procedure, shortened: (§1)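 Cell viability after 48 h drug treatment, ATPlite luminescence readout; five doses.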
On the % scale 0 is the no-effect control and ±100 the full control effect.

Row | Structure (SMILES) | activity change, negative = cytotoxicity
1 | COCCc1ccccn1 | 8.69% (inactive)
2 | OC1(c2ccccc2)CCNCC1 | 1.06% (inactive)
3 | O=C1NC(c2ccccc2)(c2ccccc2)C(=O)N1COP(=O)(O)O | -0.747% (inactive)
4 | COC(=O)c1cc(Cl)ccc1OC | 9.67% (inactive)
5 | COC(=O)CCCCC(CCSS/C(CCO)=C(\C)N(C=O)Cc1cnc(C)nc1N)SC(C)=O (configuration not stated) | 0.11% (inactive)
6 | COc1ccc2nc(SCc3ncc(C)c(OC)c3C)[nH]c2c1 | -3.76% (inactive)
7 | Cc1ccc(C(C)OC(=O)C2(C)CCC(C(=O)O)C2(C)C)cc1 (configuration not stated) | -4.2% (inactive)
8 | CN(C)CCN1CCN(c2cccc(Cl)c2)C1=O | 7.63% (inactive)
9 | CCOC(=O)C(=O)CCCCCCl | 4.07% (inactive)
10 | CCOC(=O)Oc1ccc(CCNC(=O)[C@H](CCSC)NC(C)=O)cc1OC(=O)OCC | 2.51% (inactive)
11 | COC(=O)c1cc(Cl)c(NC(C)=O)cc1OC | 3.3% (inactive)
12 | CCN1CCN(c2cc(-c3ccc(F)cc3)c3c(n2)CCCCCC3)CC1 | 8.93% (inactive)
13 | CCCc1ncc(C(=O)O)s1 | -4.91% (inactive)
14 | Cc1coc2ccccc2c1=O | -2.86% (inactive)
15 | O=C1CC2(CCCC2)CC(=O)N1 | -5.57% (inactive)
16 | COC(=O)/C=C\C(=O)OC | 0.904% (inactive)
17 | C#CC(C)(CC)OC(=O)c1ccccc1C(=O)O (configuration not stated) | 2.84% (inactive)
18 | O=C(O)Cn1c(=O)n(Cc2ccc(Br)cc2F)c(=O)c2ccc(Cl)cc21 | 13.3% (inactive)

Row | Structure (SMILES) | activity change, negative = cytotoxicity
19 | CN1CCN(N)CC1 | -8.05% (inactive)
20 | CC(CC(C#N)(c1ccccc1)C(C)C)N(C)C (configuration not stated) | 5.08% (inactive)
21 | CCOC(=O)CN1CCCC1=O | -5.42% (inactive)
22 | CC(C)(C)NCC(O)COc1ccccc1OCC1CCCO1 (configuration not stated) | 10% (inactive)
23 | CCN(CC)CC(=O)Oc1ccc(NC(C)=O)cc1 | 6.55% (inactive)
24 | COC(=O)/C=C(/C)N | -7.76% (inactive)
25 | C#Cc1ccc(-c2ccccc2F)cc1 | -0.149% (inactive)
26 | NS(=O)(=O)c1cc(C(=O)NN2C[C@H]3[C@H]4CCC(C4)[C@H]3C2)ccc1Cl | -3.43% (inactive)
27 | Cc1[nH]cnc1-c1ccc(Cl)cc1 | -0.163% (inactive)
28 | c1ccc2c(c1)CCc1ccccc1N2 | 1.28% (inactive)
29 | COC(=O)c1cc(S(N)(=O)=O)ccc1OC | 11.5% (inactive)
30 | CCOc1ccccc1OCC1CNCCO1 (configuration not stated) | -0.276% (inactive)
31 | O=C(C1CCCCC1)N1CC(=O)N2CCCc3ccccc3C2C1 (configuration not stated) | 10.3% (inactive)
32 | CCn1ccc(NS(=O)(=O)c2ccc(N)cc2)nc1=O | -2.15% (inactive)
33 | CSCC[C@H](NC(=O)[C@H](Cc1c[nH]c2ccccc12)NC(=O)CCNC(=O)OC(C)(C)C)C(=O)N[C@@H](CC(=O)O)C(=O)N[C@@H](Cc1ccccc1)C(N)=O | 7.71% (inactive)
34 | O=C(O)C(=O)Nc1cccc(-c2nn[nH]n2)c1 | 0.0162% (inactive)
35 | COc1ccc(CCC(C)=O)cc1 | -2.96% (inactive)
36 | COc1cc(S(N)(=O)=O)cc(C(=O)O)c1OC | 6.09% (inactive)

test system: Es-2; test: as above; details: Gynecologic cancer cell panel viability, ATPlite luminescence, 48 h; series mostly up to 57.5 µM; activity change, negative = cytotoxicity: at the top concentration
Procedure, shortened: as §1

Row | Structure (SMILES) | activity change, negative = cytotoxicity
37 | COCCc1ccccn1 | 2.56% (inactive)
38 | OC1(c2ccccc2)CCNCC1 | 12.6% (inactive)
39 | O=C1NC(c2ccccc2)(c2ccccc2)C(=O)N1COP(=O)(O)O | -2.04% (inactive)
40 | COC(=O)c1cc(Cl)ccc1OC | 4.99% (inactive)
41 | COC(=O)CCCCC(CCSS/C(CCO)=C(\C)N(C=O)Cc1cnc(C)nc1N)SC(C)=O (configuration not stated) | -1.53% (inactive)
42 | COc1ccc2nc(SCc3ncc(C)c(OC)c3C)[nH]c2c1 | -0.918% (inactive)
43 | Cc1ccc(C(C)OC(=O)C2(C)CCC(C(=O)O)C2(C)C)cc1 (configuration not stated) | -0.0097% (inactive)
44 | CN(C)CCN1CCN(c2cccc(Cl)c2)C1=O | -0.0229% (inactive)
45 | CCOC(=O)C(=O)CCCCCCl | 0.0332% (inactive)
46 | CCOC(=O)Oc1ccc(CCNC(=O)[C@H](CCSC)NC(C)=O)cc1OC(=O)OCC | -3.12% (inactive)
47 | COC(=O)c1cc(Cl)c(NC(C)=O)cc1OC | -1.41% (inactive)
48 | CCN1CCN(c2cc(-c3ccc(F)cc3)c3c(n2)CCCCCC3)CC1 | 2.33% (inactive)
49 | CCCc1ncc(C(=O)O)s1 | -0.862% (inactive)
50 | Cc1coc2ccccc2c1=O | 5.62% (inactive)
51 | O=C1CC2(CCCC2)CC(=O)N1 | 5.49% (inactive)
52 | COC(=O)/C=C\C(=O)OC | 3.34% (inactive)
53 | C#CC(C)(CC)OC(=O)c1ccccc1C(=O)O (configuration not stated) | 10.6% (inactive)
54 | O=C(O)Cn1c(=O)n(Cc2ccc(Br)cc2F)c(=O)c2ccc(Cl)cc21 | -0.0977% (inactive)

Row | Structure (SMILES) | activity change, negative = cytotoxicity
55 | CN1CCN(N)CC1 | -2.86% (inactive)
56 | CC(CC(C#N)(c1ccccc1)C(C)C)N(C)C (configuration not stated) | 1.56% (inactive)
57 | CCOC(=O)CN1CCCC1=O | -3.15% (inactive)
58 | CC(C)(C)NCC(O)COc1ccccc1OCC1CCCO1 (configuration not stated) | -0.949% (inactive)
59 | CCN(CC)CC(=O)Oc1ccc(NC(C)=O)cc1 | 1.49% (inactive)
60 | COC(=O)/C=C(/C)N | 6.01% (inactive)
61 | C#Cc1ccc(-c2ccccc2F)cc1 | 13.6% (inactive)
62 | NS(=O)(=O)c1cc(C(=O)NN2C[C@H]3[C@H]4CCC(C4)[C@H]3C2)ccc1Cl | -8.28% (inactive)
63 | Cc1[nH]cnc1-c1ccc(Cl)cc1 | 3.13% (inactive)
64 | c1ccc2c(c1)CCc1ccccc1N2 | 5.96% (inactive)
65 | COC(=O)c1cc(S(N)(=O)=O)ccc1OC | -2.16% (inactive)
66 | CCOc1ccccc1OCC1CNCCO1 (configuration not stated) | 4.15% (inactive)
67 | O=C(C1CCCCC1)N1CC(=O)N2CCCc3ccccc3C2C1 (configuration not stated) | -1.62% (inactive)
68 | CCn1ccc(NS(=O)(=O)c2ccc(N)cc2)nc1=O | 3.01% (inactive)
69 | CSCC[C@H](NC(=O)[C@H](Cc1c[nH]c2ccccc12)NC(=O)CCNC(=O)OC(C)(C)C)C(=O)N[C@@H](CC(=O)O)C(=O)N[C@@H](Cc1ccccc1)C(N)=O | 14.7% (inactive)
70 | O=C(O)C(=O)Nc1cccc(-c2nn[nH]n2)c1 | 10.2% (inactive)
71 | COc1ccc(CCC(C)=O)cc1 | 10.4% (inactive)
72 | COc1cc(S(N)(=O)=O)cc(C(=O)O)c1OC | 15.9% (inactive)
